# The supplement of paper PMC6555819
# Assays:
# Experiment in all cases: PBM binding z-score (relative to random genomic background probes); higher = stronger binding; sequences stand for … in GC…GCGATTGACAGCGTAGAATGAAGG
# [1] = system: RARb homodimer (NR concentration 270 nM)
# In short: (§1)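 Antibodies against each partner of ligand-free nuclear receptor dimers (one per run) detected binding on custom Agilent 4×180K protein-binding microarrays after 1 h incubation. The double-stranded probes had 34-nt variable regions carrying direct-repeat seeds, single-nucleotide variants, half-site ablations and random human genomic background sequences. Binding z-scores, from regression-normalized fluorescence, use the random background probes as reference.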
# [2] = system: RARg:RXRa (NR concentration 270 nM, RXRa partner concentration 90 nM)
# In short: as §1
# [3] = system: RARg homodimer (NR concentration 270 nM)
# In short: as §1
# [4] = system: RXRa DBDmut IVT, anti-RXR (DBD mutation: RXRa K156A/R161A, NR concentration 90 nM)
# In short: as §1
# [5] = system: RXRa homodimer (NR concentration 180 nM)
# In short: as §1
# [6] = system: THRa:RXRa (NR concentration 90 nM, RXRa partner concentration 90 nM)
# In short: as §1
# [7] = system: THRa homodimer (NR concentration 90 nM)
# In short: as §1
# [8] = system: VDR homodimer (NR concentration 270 nM)
# In short: as §1
Sequence,PBM binding z-score [1],PBM binding z-score [2],PBM binding z-score [3],PBM binding z-score [4],PBM binding z-score [5],PBM binding z-score [6],PBM binding z-score [7],PBM binding z-score [8]
GCTATTAGGTGAAAGGGCAACCGAATGATTCTCG,2.47,2.34,1.75,0.924,2.35,2.04,0.498,0.381
CGAGCTAGGTCAAAGGACAGTGAAAGGCGACGTA,2.82,4.31,4.87,1.29,2.99,2.3,0.253,0.416
CGAAATAGGTCACCAGGACAGTGAAGAGGTTGGA,3.91,5.54,5.96,0.868,5.18,3.12,0.942,0.687
CAATCTAGGTCAAAGGTCAAAGTCGAGCCAACCA,5.31,8.93,7.21,2.92,10.3,4.99,2.3,2.73
TCTAGTTGGTCACGGAGGTCACACGCGACGGGTA,4.41,4.66,4.95,1.4,4.97,3.67,2.4,3.43
CCATGTAGGTTAAGGGGGTCATTCAGTTTGAAAG,4.05,5.03,3.85,2.37,5.74,3.87,2.67,6.01
TCGAGTAGGTTACCGGGGCATTCAGGGATGAAGA,1.09,1.01,0.946,-0.0634,0.997,2.25,0.104,-0.232
GGAACGAGGGCATTCGAGTTGATAGCATGGCGAT,0.687,0.932,1.3,3.13,0.756,3.03,-0.775,2.78
CGAACTAGGACATCCAGGACAGTGAATACATTGA,0.243,0.252,0.695,0.592,0.0939,1.78,1.4,0.467
TAGCCTAGGTCAGATCGGGGCAGTATACGCTATA,2.27,2.87,3.83,-0.173,1.6,4.07,0.0921,0.0728
CTCGAAAGGTCGTGCTCAGGTGAGTACACCAAAC,2.93,5.5,4.41,2.36,5.63,4.01,1.21,2.52
CTATGTAGGTTAAGGGGGTCAATCAGTTTGAAAG,3.94,5.13,4.33,1.67,5.67,3.81,1.49,4.34
CGTCCAAGGTCAAGGGCAGTGAAAGAGACTCGAA,4.22,5.8,6.3,3.02,5,3.87,2.22,1.92
CTATGTAGCTTAAGGGGGTCATTCAGTTTGAAAG,3.58,4.42,3.15,2.56,5.27,3.69,2.41,6.05
TCTAGGAGGACACGAAGGTCAGAGCTTTCCAGAG,3.47,3.15,3.8,0.842,2.01,2.61,0.635,0.851
CTCGAAAGGTCGGTTGAGGTCAGTATACGGATAA,4.41,4.95,4.93,1.63,4.02,5.26,3.23,3.44
AGTCATAGTTCACTAGGTAACGTAAGATTCAGCT,2.32,2.32,2.72,1.82,1.6,1.11,0.171,0.797
CAAACTAGGTCAAAGGTCAACGTCGAGCCAACCA,5.12,8.91,7.98,2.88,10.3,4.98,2.1,2.86
CCTAGTTGGTCAGGAAGTCACACACCGGATATGA,1,0.765,0.857,0.171,0.568,0.226,0.522,0.457
ATATGTAGGTTAGGGTCATCCAGAAAGTAGGGAA,3.38,4.31,3.5,2.19,5.6,4.15,3.73,3.58
ATACCAAGGTGATCGTGAGTTCGTTGATACTAAC,0.465,0.682,0.338,1.2,0.456,1.58,0.74,4.63
CGAACTAGGTCACCAGGACAGTGGAGAGGTTGGA,3.32,4.53,5.51,1.04,3.27,3.34,1.78,0.74
GATACAGGGTCAAGGCCAGAGTACGCGTATTGAT,3.46,5.41,4.92,2.66,5.69,3.52,1.35,2.91
CGAACTAGGTCAAAGGACAGTTAAAGGCGACGTA,3.01,4.13,4.51,1.67,3.1,2.49,0.41,0.768
CGTCCAAGGTCAAGCTCAGTGAAAGAGACTCGAA,3.96,6.43,6.63,3.51,6.22,3.76,2.32,2.03
TTTAGTTGGTCAAAGGTCACACACTCGAAATGCG,5.1,7.25,6.17,1.17,8.07,4.04,2.03,2.6

Sequence,PBM binding z-score [1],PBM binding z-score [2],PBM binding z-score [3],PBM binding z-score [4],PBM binding z-score [5],PBM binding z-score [6],PBM binding z-score [7],PBM binding z-score [8]
CTAACTAGGTCAAAGGACAGTGAAAGGCGACGTA,3.08,4.05,4.84,1.68,2.97,2.58,0.419,0.409
ATATGTAGGGTAGGGTCATTCAGAAAGTAGGGAA,3.53,3.55,2.77,2.93,4.34,4.11,3.7,4.73
ATATGTAGGTTAGGGTCAATCAGAAAGTAGGGAA,3.59,4.12,3.71,1.23,5.05,3.83,2.6,2.43
CCTACTGGGCCAAAGGTCCTTGATTCCAATGCTC,0.379,0.102,-0.124,-0.459,0.121,-0.00931,-0.139,-0.217
CAAACTAGGTCACAGAGGTCAACGTCCGTGCGTA,5.75,7.28,8.09,3.2,7.63,4.9,3.25,5.58
CCGAGTAGGTTACGAGAGGGCATTCAGTGCGAAT,1.65,1.75,1.42,0.522,1.39,3.76,-0.738,2.06
CCTTACCGGTCAAGGTTATAGCACGGGTGGTACG,2.84,2.53,3.33,-0.447,1.46,1.74,0.941,0.853
CTATGTAGGTTAAGGGGGTCATTCTGTTTGAAAG,3.79,4.83,3.82,2.56,5.51,3.69,2.09,4.58
GCTGCTAGGTCAACTGATGGTCAGCTAGAGCTCG,3.68,5.23,5.53,1.73,2.87,3.1,1.07,0.0219
TTACCAAGGTGAACTGAGGTCGTTGATCCAACTC,2.38,2.52,1.54,1.71,2.63,4.93,3.07,3.63
CTATGTAGGTTAAGCGGGTCATTCAGTTTGAAAG,2.58,2.62,1.94,1.29,3.17,2.56,0.448,3.14
TTAACAAGGTGAAAGGTCGTTGATGCACGCCTTG,2.51,4.28,2.1,0.328,6.17,3.51,0.757,1.24
TCGAGTAGGTAACGGGGGCATTCAGGGATGAAGA,1.54,2.02,1.09,1.75,1.74,3.76,1.33,2.49
ATCGAAAGGTCGTGAGGTGTGTATACAGAAAGGC,2.68,4.5,4.17,1.67,4.81,2.44,-0.109,1.16
TCGAGTCGGTTACGGGGGCATTCAGGGATGAAGA,1.57,2.4,1.77,1.16,1.5,3.45,0.955,2.23
CGAACTAGGTCAAAGGACAGTCAAAGGCGACGTA,3.04,4.11,4.5,1.74,3.05,2.54,0.161,0.43
CTATGTAGGTTAAAGGGGTCATTCAGTTTGAAAG,4.23,5.28,4.06,2.87,6.56,3.91,1.29,6.99
ACTAGAAGGCCAAGGGTCACTCAAGATTAGTCCG,3.97,4.79,4.33,0.883,4.57,2.87,0.528,1.92
CCGAGTAGGTTACGAAGGGGCATTCAGTGCGAAT,1.42,1.22,1.2,0.309,0.781,2.26,-0.808,1.23
TCTTGTAGATCAAAGGTTAAGACAGCCGAAGCCT,1.45,1.94,1.05,0.925,3.08,1.24,-0.0838,0.141
ATATGTAGGTTAGGGTCATTCACAAAGTAGGGAA,3.69,3.98,3.1,2.7,5.07,4.38,2.96,3.86
TCGATTAGGTTACGGGGGCATTCAGGGATGAAGA,2.92,3.79,3.07,2.95,3.17,4.36,2.54,4.05
ATATGTAGGTAACATCCGGGTCATTCAGGCTATG,2.68,2.39,1.58,0.786,2.49,3.62,2.74,2.52
TCGAGTAGGTTACGGGCGCATTCAGGGATGAAGA,0.216,0.276,0.202,-0.064,0.599,0.304,-0.327,-0.375
ATATGTAGGTTAGGGTCACTCAGAAAGTAGGGAA,3.57,3.98,3.56,1.74,5.09,4.21,3.46,2.6
CCGACGGGGGCAGAAAGGTTACCATACCATCCGG,3.29,4.2,3.58,1.16,3.31,2.99,0.6,2.21
